TDP1 cell CPT: qHTS for Inhibitors of human tyrosyl-DNA phosphodiesterase 1 (TDP1): qHTS in cells in presence of CPT. chicken DT40 Tdp1-/-;hTDP1 cells + 20 nM CPT, ATP luminescence, 48 h. Potency, µM (doses to about 46.2 µM), inactives show at the top dose activity change, negative = growth inhibition, hits mostly inhibitors. 420,000 compounds, 12% hits; note: potency is the fitted concentration of half-maximal effect; % is set by controls: 0 for no effect and ±100 for the full control effect; nearly all actives have a fitted effect of over 55% in size
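Chicken DT40 Tdp1-/- cells complemented with human TDP1, 400 cells/well, exposed to compounds plus 20 nM camptothecin for at least 48 h at 37 C; viability read as ATP content by CellTiter-Glo luminescence.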
HepG2 tox: qHTS for Inhibitors of TGF-b: Cytotox Counterscreen; AID 588856, 2011; 410,000 compounds, 0.76% hits; Potency, µM (titrated, usually from 46.1 µM), for the others: top-dose activity change, negative = cytotoxicity, usual class: cytotoxic; HepG2 CAGA-GFP viability, ATP luminescence, 18 h; note: potency is the fitted concentration of half-maximal effect
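CellTiter-Glo luminescence gave cytotoxicity after 18 hours at 37 degrees C. The cells were HepG2 CAGA-GFP in 1% FBS DMEM, stimulated with 500 pg/mL TGF-beta after compound addition. %Activity was normalised to no-cell wells (complete cell-killing) and DMSO (no toxicity), and curves were fitted and classified.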
TDP1 block: qHTS Assay for Inhibitors of Tyrosyl-DNA Phosphodiesterase (TDP1) | Potency, µM (top dose mostly 130 µM), for inactives: at the highest dose activity change, negative = inhibition, usual class: inhibitors | recombinant TDP1, AlphaScreen DNA substrate cleavage | 350,000 compounds, 0.28% hits | Tyrosyl-DNA phosphodiesterase 1 (Homo sapiens), Q9NUW8; note: potency is the fitted concentration of half-maximal effect; % is set by controls: 0 for no effect and ±100 for the full control effect; nearly all actives have a fitted effect of over 40% in size
Target sequence (Q9NUW8 whole entry, looked up): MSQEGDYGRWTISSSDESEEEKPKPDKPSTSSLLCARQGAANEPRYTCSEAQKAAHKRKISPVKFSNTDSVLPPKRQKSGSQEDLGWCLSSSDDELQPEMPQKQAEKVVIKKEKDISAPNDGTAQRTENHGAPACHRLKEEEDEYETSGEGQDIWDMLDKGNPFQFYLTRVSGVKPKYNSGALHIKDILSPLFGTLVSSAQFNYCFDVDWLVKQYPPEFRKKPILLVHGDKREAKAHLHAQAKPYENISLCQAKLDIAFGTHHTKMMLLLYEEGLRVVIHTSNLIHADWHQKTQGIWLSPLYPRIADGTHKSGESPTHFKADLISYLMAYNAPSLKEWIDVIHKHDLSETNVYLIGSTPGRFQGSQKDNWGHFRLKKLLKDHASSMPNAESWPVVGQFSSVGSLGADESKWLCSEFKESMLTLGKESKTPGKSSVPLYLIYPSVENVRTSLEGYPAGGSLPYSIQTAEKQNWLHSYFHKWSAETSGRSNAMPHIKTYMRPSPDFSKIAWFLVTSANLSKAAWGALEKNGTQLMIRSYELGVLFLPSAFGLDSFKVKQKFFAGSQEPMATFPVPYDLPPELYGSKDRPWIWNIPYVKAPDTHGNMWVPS
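Signal: AlphaScreen proximity between streptavidin donor and anti-FITC acceptor beads on intact substrate. Reaction: Tdp1 1 nM, substrate 15 nM final, 5 min RT after 15 min compound preincubation.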
DT40 TDP1 no CPT: qHTS for Inhibitors of human tyrosyl-DNA phosphodiesterase 1 (TDP1): qHTS in cells in absence of CPT | DT40 Tdp1-/- hTDP1 cells, no CPT, ATP luminescence, 48 h | Potency, µM (doses to about 46.2 µM), for the others: top-dose activity change, negative = growth inhibition, hits mostly inhibitors | 420,000 compounds, 15% hits | AID 686978, 2013; note: potency is the fitted concentration of half-maximal effect; % is set by controls: 0 for no effect and ±100 for the full control effect; nearly all actives have a fitted effect of over 55% in size
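Readout: luminescence from CellTiter-Glo after 30 min in the dark at RT. Cells: DT40 Tdp1-/- with stable hTDP1, 400/well. Exposure: compounds alone, ≥48 hr, 37 °C.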
TGFb SMAD3 inh: qHTS for Inhibitors of TGF-b. AID 588855, 2011. HepG2 CAGA-GFP TGF-b/SMAD3 reporter, GFP fluorescence, 18 h; TGF-beta stimulated, 500 pg/mL final. 410,000 compounds, 1.2% hits. Potency, µM (highest dose often 46.1 µM), for the others: at the top dose activity, negative = inhibition, actives largely listed as inhibitors; note: potency is the fitted concentration of half-maximal effect; % is set by controls: 0 for no effect and ±100 for the full control effect; nearly all actives have a fitted effect of over 65% in size
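Using HEPG2 CAGA-GFP reporter cells at 1000 cells/well, we pinned test compounds, stimulated with recombinant TGF-beta (500 pg/mL final) and measured total well GFP after 18 h.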
IL-1B inflam inh: qHTS for Inhibitors of Inflammasome Signaling: IL-1-beta AlphaLISA Primary Screen; activity change, % at 57.5 µM; THP-1 LPS/ATP IL-1B secretion, AlphaLISA, 16 h; stronger effect = lower value; 360,000 compounds, 4.7% hits; in the data active = activity change below about -50%; inconclusive = mostly about -30% to -49%; note: % is set by controls: 0 for no effect and ±100 for the full control effect
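Secreted IL-1B measured by AlphaLISA bead assay after 16 h compound exposure of THP-1 cells; compounds (final up to 57.5 uM) added 1 h before LPS (250 ng/mL) and ATP (1.25 mM) stimulation; lower signal means less secretion.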
* marks the source's active call; other numbers are inactive results; i = inactive; u = inconclusive; x = not tested or not shown; ! = not confirmed by another sample; [ ] = dose if it differs, or a comment. Shown are actives, neighbours in structure and some others; about 18% of the full set was active somewhere. Unless noted, calls come from the whole dose curve; as a rule, active = well fitted curve in the direction sought with a large enough effect; inconclusive = small, poorly fitted or top-dose-only effect, or another doubt; inactive = no such curve, though single readings can be large; an effect the other way counts as inactive or inconclusive.

SMILES	TDP1 cell CPT	HepG2 tox	TDP1 block	DT40 TDP1 no CPT	TGFb SMAD3 inh	IL-1B inflam inh
CCOc1ccc(C(=O)Nc2ccc3nc(SCC(=O)N(C)c4ccccc4)sc3c2)cc1	2.1µM*	-6%	3%	3.7µM*	-31%	x
COc1cc(OC)c(-c2nn3c(-c4cc(C)[nH]n4)nnc3s2)cc1OC	7.1µM*	-11%	1%	4.5µM*	2%	x
Cc1ccc2cc(CN(Cc3ccco3)C(=S)NCC3CCCO3)c(=O)[nH]c2c1 (centres undefined)	u	-3%	6%	21µM*	-27%	-7
CCOc1ccc(Nc2nc(N)nc(CCl)n2)cc1	2.1µM*	-61%	12%	5.8µM*	11µM*	-96*
NC(N)=NCCCCN=C(N)N	u	x	5%[56.1 µM]	u	x	x
CCCCC(=O)NNC(=S)NC(=O)CCC	u	-40%	-1%	u	5%	-95*
Cc1sc2ncnc(SCc3ccco3)c2c1C	u	1%	-2%	u	-4%	10
O=C(Nc1ccccc1N1CCOCC1)c1ccc(Cl)c(S(=O)(=O)N2CCCC2)c1	u	-15%	0%	u	-17%	-5
COC(=O)C1=CN(c2ccc(Oc3ccccc3)cc2)C(N)=C(C#N)C1c1ccccc1 (centres undefined)	u	x	x	15µM*	x	-1
Cc1ccc(S(=O)(=O)NCCc2nnc3ccc(SCC(=O)Nc4nc5ccccc5s4)nn23)cc1	x	x	-2%	x	x	x
CCCCN(Cc1cc2ccccc2[nH]c1=O)S(=O)(=O)c1ccc(C)cc1	u	-18%	x	23µM*	u	-12
CCCCOC(=O)c1cc2c(cn1)[nH]c1ccccc12	21µM*!	x	11%	18µM*	x	x
Cc1ccc(NC(=S)N(Cc2cccs2)Cc2cc3cccc(C)c3[nH]c2=O)cc1	21µM*	9%	0%	12µM*	0%	-13
COC(=O)c1ccc(OCC(O)CN2C(=O)c3ccccc3C2=O)cc1 (centres undefined)	8%	10%	x	3%	6%	-3
O=S(=O)(c1ccc(Br)cc1)c1nc(-c2cccs2)oc1SCc1ccccc1F	u	-1%	0%	u	2%	x
COc1cc(C2CC(=O)Nc3c2c(C)nn3-c2nncc(-c3ccccc3)n2)cc(OC)c1OC (centres undefined)	u	-11%	0%	-9%	-3%	x
CCc1ccc2nc(SCC(=O)N(CC)CC)c(C#N)cc2c1	21µM*	0%	-8%	15µM*	4%	-5
O=C(Nc1ccc(C(=O)OCc2cc(=O)n3c4c(sc3n2)CCCC4)cc1)c1ccc(F)cc1	-24%	3%	-6%	-19%	15%	x
N#CC(C(=O)NCCc1ccccc1)c1nc2ccccc2nc1N1CCCCC1 (centres undefined)	21µM*	-10%	0%	-27%	2%	-3
CN1CCN(C(=S)Nc2cc(S(=O)(=O)N3CCOCC3)ccc2Cl)CC1	-3%	-4%	0%	-16%	8%	-7
C[C@@H](C(=O)NCc1ccc(S(C)(=O)=O)cc1)[C@@H]1C[C@@]1(C)[C@@H](NC(=O)OCc1ccccc1)c1ccccc1	21µM*	2%	0%	15µM*	u	-4
O=C(CCC1CCN(Cc2nccs2)CC1)Nc1ccccc1	1%	-29%	x	u	-1%	-2
CC(=O)c1c(C(C)=O)c(C)n(NC(=O)c2ccc(Cl)cc2)c1C	u	1%	0%	2%	0%	5
COc1ccc(OC)c(S(=O)(=O)Nc2ccc(-c3ccc4nncn4n3)cc2)c1	2.1µM*	7.9µM*	-9%	2.1µM*	-1%	-1
O=Cc1cc(N=Nc2ccccc2Cl)ccc1O	21µM*	-17%	10%	4.1µM*	u	143
SMILES	TDP1 cell CPT	HepG2 tox	TDP1 block	DT40 TDP1 no CPT	TGFb SMAD3 inh	IL-1B inflam inh
Cc1ccc2[nH]c(=O)c(CN(Cc3cccnc3)C(=O)c3ccncc3)cc2c1	u	-15%	-7%	21µM*	-8%	10
Cc1cccc(N=C2NC(=O)c3cc([N+](=O)[O-])ccc32)c1	2%	5%	8%	1%	-13%	43
Cn1c(=O)c2cc(NC(=O)CCc3cccnc3)ccc2n1Cc1cccc(C(F)(F)F)c1	u	-3%	x	18µM*	3%	19
CCCCCCCCN1C(=O)[C@H](CC(=O)NCCCOC)C[C@@]2(C(=O)OC)CCCCC=C12	u	x	x	16µM*	x	-6
Cc1ccc(Cn2c(=N)c(C(=O)NC3CCCC3)cc3c(=O)n4ccccc4nc32)cc1	10µM*	-2%	1%	6.5µM*	-9%	-7
CC1(c2ccc(Cl)cc2)CC(C)(C)N(C(=O)c2cccc(F)c2)c2ccccc21 (centres undefined)	u	-22%	0%[12.3 µM]	18µM*	u	x
Cc1cc(S(=O)(=O)N2CCCC2)ccc1OCC(=O)N1CCOCC1	-2%	1%	8%	-5%	2%	2
O=c1[nH]c2cc3c(cc2cc1CN(Cc1cccnc1)C(=S)NCc1ccco1)OCCO3	15µM*	-34%	0%	u	-15%	-7
Cc1ccc(NC(=O)C2CCCN(S(=O)(=O)c3cccc4cccnc34)C2)c(C)c1 (centres undefined)	u	4%	4%	u	-16%	x
COc1ccc(N2CCN(C(=O)CSc3nc4[nH]ncc4c(=O)n3-c3ccc(Br)cc3)CC2)cc1	u	-33%	8%	u	-18%	-24
CC(=O)Nc1cccc(-n2nnc(SCC(=O)N(C)c3ccccc3)n2)c1	-5%	11%	5%	-16%	-4%	27
C=CCOc1ccccc1CNc1ccc2c(c1)OCCO2	15µM*	-3%	5%	12µM*	u	-75*
Cc1cccc(N2C(=O)CC(Sc3ccccc3C(=O)O)C2=O)c1 (centres undefined)	u	-1%	3%	u	u	-12
CCOc1ccc(C(=O)Nc2cc(-c3nc4ccccc4[nH]3)ccc2Cl)cc1[N+](=O)[O-]	u	-43%	x	23µM*	-23%	-20

Bioassay records deposited in PubChem by National Center for Advancing Translational Sciences (NCATS).
